The values that follow come from PubChem BioAssay.

Experiment [1] can be described thus: reducers of endogenous Her2 protein level, primary screen, SKBR3 breast tumor cells, AlphaScreen, ATP viability (AID 461;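 active = Her2 level under about 52% in both replicate screens, with viability over 70% of control, limit read from the data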;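 for Her2 level: lower value means less Her2 protein in the cells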;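 for viability: percent of carrier control wells set as 100% viability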). Conditions: 18-24 h, measured here: SKBR3 viability, ATP luminescence, at 10 µM.
Experiment [2] deals with Receptor tyrosine-protein kinase erbB-2 (Homo sapiens) (UniProt P04626). Described as above. The following applies: 18-24 h, at 10 µM, stronger effect = lower value.
Experiment [3] is described as follows: SK-BR-3 cell growth inhibitors, pilot screen, 24 h, human (AID 572;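 active = viability at or below 10% of carrier control in both of two separate runs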;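 note: compound exposure lasted between 18 and 24 h rather than exactly 24 h; 100% = carrier-treated control wells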). Conditions: SK-BR-3 viability, CellTiter-Glo luminescence, at 10 µM, stronger effect = lower value.
A short description of experiment [4]: HUVEC growth inhibition – cell-based, human, primary screen (AID 575).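 Note: 100% = median of untreated cell wells with 0.1% DMSO on each plate.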 Conditions: HUVEC proliferation, CellTiter-Glo luminescence, 72 h; at 10 µM; stronger effect = lower value.
Experiment [5] can be described thus: growth inhibitors of H69AR lung tumor, primary screen, human, duplicate replicates (AID 580;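 active = viability at or under a set limit in both replicates, limit being median viability minus 3 SD, cut at about 48% in these data, passing the limit was not always enough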;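 note: 100% = mean luminescence of untreated wells and 0% = no signal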). Conditions: H69AR lung tumor cells viability, ATP luminescence, 72 h; at 10 µM; stronger effect = lower value.
Experiment [6] in a line: reversal of MRP1-mediated doxorubicin resistance, pilot screen, H69AR cells, doxorubicin co-treatment (AID 601;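 active = viability loss from added drug above about 55%, and viability with drug at most 40%, in both replicates, limit read from the data, passing the limit was not always enough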). Conditions: CellTiter-Glo, 72 h, at 10 µM; for differential viability (reversal): stronger effect = higher value.
Experiment [7] can be described thus: 384-well plate pilot, post-Golgi transport modulator project, inhibition of yeast transport mutant growth (AID 636; in the data active = inhibition above about 31%). The following applies: absorbance 615 nm, about 18 h, stronger effect = higher value.
Experiment [8] can be described thus: growth suppression of yeast trafficking mutant, preliminary HTS, modulators of trafficking downstream of Golgi apparatus project, 1536-format plate, OD 615 nm (AID 637; in the data active = inhibition above about 30%). Conditions: yeast transport mutant growth, absorbance 615 nm, 18 h; stronger effect = higher value.
Experiment [9] in a line: OD615 S. cerevisiae growth inhibition, permissive medium, pilot counter-assay, permissive growth control for S. cerevisiae lifespan shortening project (AID 705;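 active = growth inhibition above 25% in both replicates, a cutoff set 3 SD above the mean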). Conditions: OD615, 24 h, at 10 µM, stronger effect = higher value.
A short description of experiment [10]: Restrictive medium S. cerevisiae growth inhibition, OD615, pilot screen of yeast lifespan reduction project, restrictive growth control (AID 706;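 active = growth inhibition above a set limit, 3 SD over mean compound inhibition, in both replicates, cut at about 43% in these data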;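 note: modified DeaD lifespan yeast strain shifted to restrictive glucose medium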). The following applies: OD615, 48 h, at 10 µM, stronger effect = higher value.
Experiment [11] is described as follows: viability gain of MRP-1-high H69AR cells under doxorubicin, pilot screen, MRP-1 activator project, CellTiter-Glo, duplicate (AID 807;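 active = viability increase at or above a cutoff of the median across tested compounds plus 3 SD, cut at about 8.5% in these data, passing the limit was not always enough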;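 note: compound pretreatment 18-22 h then 72 h combined with doxorubicin; 0% = doxorubicin alone and 100% = vehicle without doxorubicin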). Conditions: H69AR viability with doxorubicin, CellTiter-Glo luminescence; at 10 µM; stronger effect = higher value.
Experiment [12] can be described thus: growth suppression of beta-catenin knockout HCT116, pilot screen, human colon tumor cells (AID 823;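 active = cell viability at or below a set limit in both duplicate runs, the limit being the all-compound median minus 4 SD, cut at about 23% in these data, passing the limit was not always enough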;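 note: 0% = wells killed by 20 µM Hyamine and 100% = untreated DMSO cell wells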). Conditions: CellTiter-Glo, 60 h, at 10 µM, stronger effect = lower value.
Experiment [13] is described as follows: growth suppression of PTEN-deleted HCT116, pilot screen, cell-based, HCT116 clonal line, CellTiter-Glo (AID 824;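 active = viability at or below 27.92% in each of two runs, the all-compound median minus 4 SD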;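 note: 0% = 20 µM Hyamine control and 100% = vehicle cell control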). The following applies: 60 h, at 10 µM, stronger effect = lower value.
Experiment [14] can be described thus: inhibitors of the yeast RAM network, pilot screen, dse1pr::URA3 reporter, 5-FOA selection (AID 869;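 active = inhibition over a set limit, the all-compound mean plus 3 SD, in both replicate runs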;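 note: 0% = DMSO wells with no growth and 100% = 10 µM 1-NA-PP1 with full growth; RAM network block rescues cells from 5-FOA so hits raise OD615 growth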). The following applies: S. cerevisiae dse1pr::URA3 5-FOA growth, OD615, 2 d; at 10 µM; stronger effect = higher value; strain carries analog-sensitive mutant Cbk1 kinase.
Where [15] appears, read: H69AR cells + 2 uM doxorubicin, measured here: viability with 2 uM doxorubicin, stronger effect = lower value.
[16] abbreviates: H69AR cells, compound alone cytotoxicity.

Inconclusive results are not listed. Calls of active or inactive are those of the source.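 Rule for the calls, unless noted: active = viability at or below 30% in both replicate assays; inconclusive = viability at or below 30% in just one of the two assays; inactive = the rest.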

Sequence of Receptor tyrosine-protein kinase erbB-2 (Homo sapiens) (P04626 whole entry, looked up): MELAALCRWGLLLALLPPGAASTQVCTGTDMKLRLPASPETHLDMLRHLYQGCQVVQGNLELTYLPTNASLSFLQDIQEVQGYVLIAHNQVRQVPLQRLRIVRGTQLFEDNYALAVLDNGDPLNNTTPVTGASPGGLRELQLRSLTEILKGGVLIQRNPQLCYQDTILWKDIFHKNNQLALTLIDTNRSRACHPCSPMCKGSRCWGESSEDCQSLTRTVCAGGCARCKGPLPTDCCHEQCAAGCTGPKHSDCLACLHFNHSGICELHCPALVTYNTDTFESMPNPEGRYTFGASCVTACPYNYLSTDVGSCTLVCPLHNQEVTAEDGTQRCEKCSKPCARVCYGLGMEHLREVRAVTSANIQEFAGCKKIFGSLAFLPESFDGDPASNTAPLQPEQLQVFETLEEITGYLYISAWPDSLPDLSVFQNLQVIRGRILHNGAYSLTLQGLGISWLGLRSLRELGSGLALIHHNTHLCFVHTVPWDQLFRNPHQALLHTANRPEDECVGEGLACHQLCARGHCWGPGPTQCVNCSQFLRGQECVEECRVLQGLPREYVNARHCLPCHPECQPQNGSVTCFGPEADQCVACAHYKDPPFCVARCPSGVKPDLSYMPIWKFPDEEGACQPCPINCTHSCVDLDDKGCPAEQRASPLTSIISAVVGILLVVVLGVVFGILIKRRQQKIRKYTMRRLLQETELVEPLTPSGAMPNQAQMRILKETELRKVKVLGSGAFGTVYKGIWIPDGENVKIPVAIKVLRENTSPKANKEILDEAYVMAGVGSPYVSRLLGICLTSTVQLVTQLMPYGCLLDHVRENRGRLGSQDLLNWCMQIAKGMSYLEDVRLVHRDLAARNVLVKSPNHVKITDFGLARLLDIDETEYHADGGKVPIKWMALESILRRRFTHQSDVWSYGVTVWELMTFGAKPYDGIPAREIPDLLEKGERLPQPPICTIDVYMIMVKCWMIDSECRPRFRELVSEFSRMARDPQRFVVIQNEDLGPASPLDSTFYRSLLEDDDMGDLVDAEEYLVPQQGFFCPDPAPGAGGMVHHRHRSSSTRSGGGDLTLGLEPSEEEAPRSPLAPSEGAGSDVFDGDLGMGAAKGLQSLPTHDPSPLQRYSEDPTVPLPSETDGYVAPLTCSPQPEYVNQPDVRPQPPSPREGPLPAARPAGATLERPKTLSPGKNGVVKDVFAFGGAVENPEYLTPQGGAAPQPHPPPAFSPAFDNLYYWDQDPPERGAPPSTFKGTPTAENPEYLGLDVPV

Regarding `C=CCn1c(SCC(=O)Nc2cccc(OC)c2)nnc1-c1cccnc1`, the viability in experiment [1] is 92.5%; in experiment [3], 92.5% (inactive); in experiment [4], 87.2% (inactive); in [5] it was 95.4% (inactive); in [6] (setting [15]) it was 87.5%; in experiment [6] (setting [16]), 95.4%. Also, the viability in [12] is 99.6% (inactive); in experiment [13], 96.8% (inactive). In addition, the Her2 level in [2] was 95% (inactive). In addition, the differential viability (reversal) in experiment [6] (H69AR cells + 2 uM doxorubicin) was 7.9% (inactive). The inhibition is -6.4% (inactive) in [7], 3.33% (inactive) in experiment [8] and 0.365% (inactive) in experiment [14]. The growth inhibition in experiment [9] is -11.3% (inactive); in [10] it was -8.35% (inactive). In [11], the viability increase was -2.95% (inactive).
For `COc1cc(-c2noc(-c3ccccc3C(=O)NCc3ccco3)n2)cc(OC)c1OC`, the viability is 79% in experiment [1]; 79% (inactive) in [3]; 55.6% (inactive) in [4]; 65.2% in [6] (setting [15]); 59% in [6] (setting [16]). For the same compound, the Her2 level in experiment [2] is 72.5% (inactive). The differential viability (reversal) in [6] (H69AR cells + 2 uM doxorubicin) is -6.29% (inactive). The inhibition in experiment [7] is -5.14% (inactive); in [8] it was 1.11% (inactive).
For the compound `Cc1ccc(Cn2nnc3c(=O)[nH]c(C4CCN(S(=O)(=O)c5ccc(F)cc5)CC4)nc32)cc1`, the viability in experiment [1] is 90.5%; in experiment [3], 90.5% (inactive); in experiment [4] it was 76.4% (inactive); in [5], 86.2% (inactive). Besides, the Her2 level in [2] was 106% (inactive). Further, the inhibition in experiment [7] was -1.73% (inactive); in experiment [8] it was -5.16% (inactive).
Regarding `CCc1nc(N)nc(N)c1-c1ccc(Cl)cc1`, the viability was 103% in experiment [1]; 103% (inactive) in experiment [3]; 117% (inactive) in experiment [4]; 95.8% in experiment [6] (setting [15]); 35.9% in experiment [6] (setting [16]). Also, the Her2 level in experiment [2] is 79% (inactive). Besides, in [6] (H69AR cells + 2 uM doxorubicin), the differential viability (reversal) was -59.9% (inactive).
`O=C(NCc1nnc(SCC(=O)N2CCC(Cc3ccccc3)CC2)o1)c1ccccc1F`: the viability was 85% in [1]; 85% (inactive) in experiment [3]; 74.5% (inactive) in experiment [4]; 98.8% (inactive) in experiment [5]; 94.8% in experiment [6] (setting [15]); 98.8% in experiment [6] (setting [16]). Besides, the viability is 90.2% (inactive) in experiment [12] and 92.2% (inactive) in [13]. For the same compound, the Her2 level in experiment [2] was 96.5% (inactive). For the same compound, the differential viability (reversal) in experiment [6] (H69AR cells + 2 uM doxorubicin) is 3.91% (inactive). The inhibition in [7] was 1.6% (inactive); in [8] it was 3.11% (inactive); in experiment [14], 1.69% (inactive). For the same compound, the values for the growth inhibition in [9] and in [10] were 5.21% (inactive) and 17.2% (inactive), respectively. In addition, the viability increase in experiment [11] was -0.76% (inactive).
Consider `O=C(c1ccc(Br)o1)N1CCN(c2ccc3nnc(-c4ccccc4)n3n2)CC1`, for which the viability in experiment [1] is 113%; in [3], 113% (inactive); in experiment [4], 56.6% (inactive); in [5], 75.8% (inactive); in [6] (setting [15]), 37.1%; in [6] (setting [16]), 75.8%. Besides, the viability in [12] was 45% (inactive); in experiment [13], 38.8% (inactive). Besides, the Her2 level in [2] is 78% (inactive). Also, in experiment [6] (H69AR cells + 2 uM doxorubicin), the differential viability (reversal) was 38.7% (inactive). In addition, the inhibition in experiment [7] was 2.82% (inactive); in experiment [8], -0.67% (inactive); in experiment [14], 1.29% (inactive). Also, in experiment [10], the growth inhibition is 45.7% (active). Also, the viability increase in experiment [11] is -1.47% (inactive).
In the case of `O=C(C1CCN(c2nnc(-n3cccc3)s2)CC1)N1CCN(Cc2ccc3c(c2)OCO3)CC1`, the viability in experiment [1] is 78.5%; in experiment [3], 78.5% (inactive); in experiment [4] it was 105% (inactive); in experiment [5] it was 82% (inactive); in [6] (setting [15]), 85.6%; in [6] (setting [16]), 82%. The viability in experiment [12] is 59.1% (inactive); in [13] it was 64.8% (inactive). Also, the Her2 level in experiment [2] is 80.5% (inactive). Also, in experiment [6] (H69AR cells + 2 uM doxorubicin), the differential viability (reversal) is -3.6% (inactive). Also, the results for the inhibition in experiment [7], in experiment [8] and in experiment [14] were 3.59% (inactive), 1.67% (inactive) and 2.78% (inactive), respectively. For the same compound, the growth inhibition in experiment [9] was 10.4% (inactive); in experiment [10] it was 10.1% (inactive). For the same compound, the viability increase in experiment [11] is -0.09% (inactive).
In the case of `C=CCN1C(=O)/C(=C2/Sc3ccccc3N2C)SC1=Nc1c(C)n[nH]c1C`, the viability in experiment [1] is 107%; in experiment [3] it was 107% (inactive); in experiment [4], 85% (inactive); in experiment [5], 75.5% (inactive). Moreover, in [2], the Her2 level was 86.5% (inactive). In addition, the inhibition in [7] is -5.2% (inactive); in experiment [8] it was 0.48% (inactive).
`Cn1c(=N)c(S(=O)(=O)c2ccccc2)cc2c(=O)n3ccccc3nc21`: the viability in [1] was 83.5%; in [3], 83.5% (inactive); in experiment [4], 83% (inactive); in [5], 75% (inactive). Besides, in experiment [2], the Her2 level is 108% (inactive). Besides, the inhibition is 3.87% (inactive) in [7] and 31.8% (active) in experiment [8].
As to `Cc1ccccc1Cn1c(=O)c2c(nc3n2CCCN3Cc2ccccc2)n(C)c1=O`, the viability in experiment [1] is 89%; in experiment [3], 89% (inactive); in [4], 65.5% (inactive); in experiment [5] it was 78.5% (inactive). Moreover, in [2], the Her2 level was 89% (inactive). Further, the inhibition in [7] was -3.2% (inactive); in experiment [8], -2.26% (inactive).
Take `C=CCSc1nnc2n(-c3ccccc3OC)c(=O)c3c4c(sc3n12)CCC4`: the viability is 83.5% in experiment [1], 83.5% (inactive) in experiment [3], 79.9% (inactive) in experiment [4] and 89.1% (inactive) in experiment [5]. Besides, the Her2 level in experiment [2] was 100% (inactive). Besides, the inhibition was -0.67% (inactive) in experiment [7] and -0.95% (inactive) in [8].
`Cn1c(=O)n(Cc2ccccc2)c(=O)c2c1nc(NCC1CCCO1)n2Cc1ccccc1` (centres undefined): the viability is 81.5% in experiment [1], 81.5% (inactive) in experiment [3], 74.4% (inactive) in experiment [4] and 73.3% (inactive) in experiment [5]. The Her2 level in experiment [2] is 103% (inactive). Moreover, the inhibition was 0.79% (inactive) in [7] and -0.18% (inactive) in experiment [8].
As for `Cc1[nH]c2ccccc2c1Cc1nnc(SCC(=O)NCc2ccco2)o1`, the viability in experiment [1] is 93%; in experiment [3], 93% (inactive); in experiment [4], 97.5% (inactive); in [5], 93.7% (inactive); in [6] (setting [15]), 85.7%; in experiment [6] (setting [16]) it was 93.7%. Besides, the viability is 103% (inactive) in experiment [12] and 95.5% (inactive) in experiment [13]. In experiment [2], the Her2 level was 93% (inactive). Besides, the differential viability (reversal) in experiment [6] (H69AR cells + 2 uM doxorubicin) was 8% (inactive). The inhibition in [7] is 1.6% (inactive); in experiment [8] it was -2.17% (inactive); in experiment [14], 2.85% (inactive). Besides, the growth inhibition in experiment [9] is -12.4% (inactive); in [10], 12.7% (inactive). Further, in experiment [11], the viability increase was -3.96% (inactive).
Take `CN1CCc2c(sc3c2c(=O)n(-c2ccccc2)c2nnc(SCc4ccc(F)cc4)n32)C1`: the viability in [1] was 82%; in experiment [3], 82% (inactive); in experiment [4], 109% (inactive); in experiment [5], 102% (inactive). For the same compound, in [2], the Her2 level is 94.5% (inactive). The inhibition in experiment [7] was -1.95% (inactive); in experiment [8] it was 0.79% (inactive).
